Laboratory results: PubChem BioAssay (NCATS)
Results filed as inconclusive are left out. Entries that show only a call come without a potency. A number with no mark means an inactive call. Calls of active or inactive are those of the source. The call rests on the fitted dose curve; in most records, active means well fitted inhibition curve with a large enough effect; inconclusive means small, poorly fitted or top-dose-only effect; inactive means no such curve, though single readings can be large or run the other way. Non-standard residues stand in square brackets, D forms with d. Residues, ends and D or L forms follow the SMILES beside them. *: point of attachment. Nva = CCC[C@H](N)C(=O)O; Cbz = O=C(OCc1ccccc1)*

Assay: qHTS Screen of the MIPE 4.0 Collection Against Ewings Sarcoma (TC32) (AID 1259256); further: nearly all actives have a fitted effect of over 45% in size
Conditions: TC32 Ewing sarcoma viability, CellTiter-Glo, 48 h; series mostly up to 45.8 µM
Text: There is a large unmet medical need for treatments for Ewing sarcoma, a pediatric sarcoma. We sought to identify compounds that inhibited Ewing sarcoma cells in vitro with the goal to then test promising drugs in two drug combinations in vitro to look for synergistic drug combinations. Promising combinations would then proceed to additional validation, including in vivo testing.
Using the NCATS developed oncology compound library called the Mechanism of Interrogation Plate (MIPE), four Ewing sarcoma cell lines were evaluated (TC32, TC71, RDES, EW8). Compounds, in a 12-point titration series, were incubated with cells for 48 hours and the read out was cell viability (CellTiter-Glo from Promega). These initial experiments were used to select appropriate concentrations of each single agent for subsequent two-drug matrix combinations such that the concentrations in the matrices would span both activity and non-activity.
Cells, in the log phase of growth, were seeded in 5 uL of RPMI plus 5% FBS, […] L-glutamine, 100 U/ml penicillin and 100 ug/ml streptomycin into 1536-well solid-bottom white tissue culture treated Greiner Bio One Plates (789173-F) using a MultiDrop Combi (Thermofisher Scientific) dispenser and a small sterile cassette. One column was media alone to be used as a :"no cells" control. The plates were then covered with sterilized stainless steel gasketed lids from Kalypsys. After allowing cells to attach for 4 hours, 23 nL of test compound or control (negative control DMSO and positive control 9.2 uM Bortezomib-final) were added from a 1536-well polypropylene compound source plate to each well using a 1536 head pin tool from Kalypsys. Cells were then incubated for 48 hours at 37C, 95% relative humidity and 5% CO2. After 48 hours, plates were removed from the incubator and 3 uL of CellTiter-Glo (Promega) was added using an Aurora Flying Reagent Dispenser Bioraptor. Plates were incubated at room temperature for 10 minutes prior to reading the luminescence on the Viewlux (PerkinElmer). The relative luciferase units are used to calculate the percent activity using the activity of DMSO in the cells and no cells columns for normalization of no inhibition and full inhibition respectively.
Potency means the concentration at half of the fitted maximal effect.

| SMILES | Potency | viability (percent of control) |
| --- | --- | --- |
| CC(Oc1ccc(O)cc1)(P(=O)(O)O)P(=O)(O)O | inactive |  |
| COc1cc(C[C@@H](CO)[C@H](CO)Cc2ccc(O)c(OC)c2)ccc1O | 0.372 µM (active) |  |
| CCOC(=O)C1=C(C)NC(=S)NC1c1cccc(O)c1 (stereo not given) | inactive |  |
| COc1ccc2cc([S+]([O-])Cc3ncc(C)c(OC)c3C)nc2c1 | inactive |  |
| CCOc1cc2ncc(C#N)c(Nc3ccc(OCc4ccccn4)c(Cl)c3)c2cc1NC(=O)C=CCN(C)C | 2.96 µM (active) |  |
| c1ccc2c(Oc3nc(Nc4ccc(N5CCOCC5)cc4)c4ncn(C5CCCCC5)c4n3)cccc2c1 | inactive |  |
| C[C@@]12C[C@@]3(O)O[C@@H](O1)[C@]1(COC(=O)c4ccccc4)[C@@H]3C[C@@]12O[C@@H]1O[C@H](CO)[C@@H](O)[C@H](O)[C@@H]1O | inactive |  |
| N#CC(=C(O)c1ccc(Cl)cc1Cl)c1nc2cc(Cl)ccc2c(=O)[nH]1 | inactive |  |
| CCN(CC)Cc1ccc2cc(COC(=O)Nc3ccc(C(=O)NO)cc3)ccc2c1 | 0.662 µM (active) |  |
| Cn1cc(C2=C(c3c4n(c5ccccc35)CCC(CN)C4)C(=O)NC2=O)c2ccccc21 (stereo not given) | 20.9 µM (active) |  |
| COc1cc(N2CCC(C(N)=O)CC2)ccc1Nc1nc(N)c(Cl)c(Nc2ccccc2S(=O)(=O)C(C)C)n1 | 6.62 µM (active) |  |
| COc1cc([C@@H]2c3cc4c(cc3[C@H](O)[C@H]3COC(=O)[C@@H]23)OCO4)cc(OC)c1OC | 0.0372 µM (active) |  |
| Cc1[nH]c(C=C2C(=O)Nc3ccccc32)c(C)c1CCC(=O)O | 0.235 µM (active) |  |
| COc1cccc2c1C(=O)c1c(O)c3c(c(O)c1C2=O)C[C@@](O)(C(C)=O)C[C@H]3O[C@H]1C[C@H](N)[C@H](O)[C@H](C)O1 | 0.0469 µM (active) |  |
| C#C[C@]1(O)CC[C@@H]2[C@@H]3CCC4=CC(=O)CC[C@@H]4[C@H]3CC[C@@]21CC | inactive |  |
| FC(F)(F)c1ccc(Nc2nc3ccc(Oc4ccnc(-c5ncc(C(F)(F)F)[nH]5)c4)cc3[nH]2)cc1 | 9.35 µM (active) |  |
| N#Cc1c(C2CCNCC2)cc(-c2c(O)cccc2OCC2CC2)nc1N | 14.8 µM (active) |  |
| COc1cc(C(C)C)c(Oc2cnc(NC(CO)CO)nc2N)cc1I | 1.48 µM (active) |  |
| Cc1coc2c1C(=O)C(=O)c1c-2ccc2c(C)cccc12 | inactive |  |
| NC(=O)c1ncn([C@@H]2O[C@H](CO)[C@@H](O)[C@@H]2O)c1N | inactive |  |

| SMILES | Potency | viability (percent of control) |
| --- | --- | --- |
| c1coc(CNc2ncnc3nc[nH]c23)c1 | inactive |  |
| Cc1nc(NC(=O)N2CCC[C@@H]2C(N)=O)sc1-c1ccnc(C(C)(C)C(F)(F)F)c1 | 6.62 µM (active) |  |
| Cc1cnc(NC(=O)Nc2cc(Br)c(C)cc2OC[C@@H]2CNCCO2)cn1 | 0.59 µM (active) |  |
| CC(C)NC[C@@H](C(=O)N1CCN(c2ncnc3c2[C@H](C)C[C@H]3O)CC1)c1ccc(Cl)cc1 | 2.64 µM (active) |  |
| CCC[C@@H](C=O)NC(=O)[C@H](CC(C)C)NC(=O)[C@H](CC(C)C)NC(=O)OCc1ccccc1 (Cbz-Leu-Leu-[Nva]-aldehyde) | 1.05 µM (active) |  |
| C=CC1=C(C(=O)O)N2C(=O)[C@@H](NC(=O)C(=NO)c3csc(N)n3)[C@H]2SC1 | inactive |  |
| CCN(C(=O)c1c(O)c2c(Cl)cccc2n(C)c1=O)c1ccccc1 | inactive |  |
| COc1cccc2c1C(=O)c1c(O)c3c(c(O)c1C2=O)C[C@@](O)(C(=O)CO)C[C@H]3O[C@H]1C[C@H](N)[C@H](O)[C@H](C)O1 | inactive |  |
| CCn1c(=O)c2c(nc(C=Cc3ccc(OC)c(OC)c3)n2C)n(CC)c1=O | inactive |  |
| CC(C)(C)[C@H](NC(=O)c1ccc(N)c(Cl)c1)C(=O)N1CCC[C@@H]1C(=O)N[C@H](C#N)CC(=O)O |  | 127% [at 3.51 µM] |
| O=S(=O)(O)CCSSCCS(=O)(=O)O | inactive |  |
| O=C1c2c(O)cccc2[C@@H]([C@@H]2O[C@H](CO)[C@@H](O)[C@H](O)[C@H]2O)c2cc(CO)cc(O)c21 | inactive |  |
| CN(C)c1ccc2cc(C(=O)N[C@@H](CCCN=C(N)CCl)C(=O)NCc3ccccc3)ccc2c1 | 7.43 µM (active) |  |
| Cc1ccc(O)c(C(CCN(C(C)C)C(C)C)c2ccccc2)c1 (stereo not given) | inactive |  |
| Cn1cnc2c(F)c(Nc3ccc(Br)cc3F)c(C(=O)NOCCO)cc21 | inactive |  |
| CC(=O)O[C@H]1C[C@@H]2CC[C@H]3[C@H]4C[C@H]([N+]5(C)CCCCC5)[C@@H](OC(C)=O)[C@@]4(C)CC[C@@H]3[C@@]2(C)C[C@H]1N1CCCCC1 | 7.43 µM (active) |  |
| OCC(O)C(O)C(O)CO (stereo not given) | inactive |  |
| CCCCCCCN(CC)CCCC(O)c1ccc(NS(C)(=O)=O)cc1 (stereo not given) | inactive |  |
| C[C@H](NC(=O)[C@@H](O)c1cc(F)cc(F)c1)C(=O)N[C@@H]1C(=O)N(C)c2ccccc2-c2ccccc21 | inactive |  |
| CC(=O)[C@]1(O)Cc2c(O)c3c(c(O)c2[C@@H](O[C@H]2C[C@H](N)[C@@H](O)[C@H](C)O2)C1)C(=O)c1ccccc1C3=O | 0.0047 µM (active) |  |
